From publication PMC7862700, “An all-to-all approach to the identification of sequence-specific readers for epigenetic DNA modifications on cytosine”

Key:
Test in all cases: DAPPL (digital affinity profiling via proximity ligation, sequencing); 10 mM Tris-HCl pH 7.5, 50 mM NaCl, 1 mM DTT, 4% glycerol, room temperature, 30 min; GST-TFs on glutathione beads, 16-mer random dsDNA library, 0.1% formaldehyde crosslink after washing; high values mean tight binding
Settings in all cases: protein: recombinant; tags: N-terminal GST; dsDNA, one strand shown
[1] = target: T1, FLI1 (Homo sapiens, UniProt Q01543 1-452)
T1 sequence: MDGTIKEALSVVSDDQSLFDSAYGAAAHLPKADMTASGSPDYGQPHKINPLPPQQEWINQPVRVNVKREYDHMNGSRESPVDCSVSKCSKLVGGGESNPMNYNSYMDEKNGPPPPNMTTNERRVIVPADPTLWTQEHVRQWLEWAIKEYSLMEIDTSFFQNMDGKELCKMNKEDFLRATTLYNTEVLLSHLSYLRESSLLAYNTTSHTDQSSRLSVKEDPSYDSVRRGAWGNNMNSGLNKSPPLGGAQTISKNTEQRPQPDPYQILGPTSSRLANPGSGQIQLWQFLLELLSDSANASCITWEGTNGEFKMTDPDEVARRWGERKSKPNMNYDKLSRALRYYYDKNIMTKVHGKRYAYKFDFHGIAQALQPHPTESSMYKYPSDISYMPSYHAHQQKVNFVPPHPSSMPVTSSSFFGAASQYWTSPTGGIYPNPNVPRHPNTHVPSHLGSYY
Procedure, shortened: (§1)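 Binding signal is given per hexamer as its read frequency for a factor divided by its frequency in the tag-only sample. GST-fused human transcription factors were expressed in yeast, captured on glutathione beads, barcoded with DNA and pooled with that sample, then incubated with 200 nmole of a 16-mer random double-stranded DNA library in Tris/NaCl/DTT/glycerol buffer for 30 min at room temperature. The pools were then washed, crosslinked, proximity-ligated, amplified by PCR and sequenced on an Illumina NextSeq500.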

[2] = target: T2, ELK1 (Homo sapiens, UniProt P19419 1-428)
T2 sequence: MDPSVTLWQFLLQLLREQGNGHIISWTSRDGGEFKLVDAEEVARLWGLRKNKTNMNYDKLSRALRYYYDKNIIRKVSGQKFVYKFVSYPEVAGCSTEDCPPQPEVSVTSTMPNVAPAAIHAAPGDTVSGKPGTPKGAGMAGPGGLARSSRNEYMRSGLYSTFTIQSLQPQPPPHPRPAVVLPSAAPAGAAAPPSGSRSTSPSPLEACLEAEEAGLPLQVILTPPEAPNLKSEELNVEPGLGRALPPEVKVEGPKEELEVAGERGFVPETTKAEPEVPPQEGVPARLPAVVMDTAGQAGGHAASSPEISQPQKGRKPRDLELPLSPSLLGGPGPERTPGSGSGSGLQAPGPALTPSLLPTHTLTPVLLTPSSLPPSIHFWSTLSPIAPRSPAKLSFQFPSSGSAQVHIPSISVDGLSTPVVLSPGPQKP
Procedure, shortened: as §1

[3] = target: T3, GABPA (Homo sapiens, UniProt Q06546 1-454)
T3 sequence: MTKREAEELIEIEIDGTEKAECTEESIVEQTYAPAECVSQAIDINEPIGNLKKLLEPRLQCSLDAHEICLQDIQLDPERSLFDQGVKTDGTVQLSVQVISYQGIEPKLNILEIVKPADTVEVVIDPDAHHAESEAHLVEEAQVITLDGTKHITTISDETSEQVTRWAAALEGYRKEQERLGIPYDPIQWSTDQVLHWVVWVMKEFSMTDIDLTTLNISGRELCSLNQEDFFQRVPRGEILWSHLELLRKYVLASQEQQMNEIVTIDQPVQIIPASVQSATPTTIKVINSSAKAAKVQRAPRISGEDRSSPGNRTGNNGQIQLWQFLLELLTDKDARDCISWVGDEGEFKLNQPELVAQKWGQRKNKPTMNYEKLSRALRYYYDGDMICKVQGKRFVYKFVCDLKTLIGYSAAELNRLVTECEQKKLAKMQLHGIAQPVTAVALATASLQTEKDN
Procedure, shortened: as §1

[4] = target: T4, ERG (Homo sapiens, UniProt P11308 1-479)
T4 sequence: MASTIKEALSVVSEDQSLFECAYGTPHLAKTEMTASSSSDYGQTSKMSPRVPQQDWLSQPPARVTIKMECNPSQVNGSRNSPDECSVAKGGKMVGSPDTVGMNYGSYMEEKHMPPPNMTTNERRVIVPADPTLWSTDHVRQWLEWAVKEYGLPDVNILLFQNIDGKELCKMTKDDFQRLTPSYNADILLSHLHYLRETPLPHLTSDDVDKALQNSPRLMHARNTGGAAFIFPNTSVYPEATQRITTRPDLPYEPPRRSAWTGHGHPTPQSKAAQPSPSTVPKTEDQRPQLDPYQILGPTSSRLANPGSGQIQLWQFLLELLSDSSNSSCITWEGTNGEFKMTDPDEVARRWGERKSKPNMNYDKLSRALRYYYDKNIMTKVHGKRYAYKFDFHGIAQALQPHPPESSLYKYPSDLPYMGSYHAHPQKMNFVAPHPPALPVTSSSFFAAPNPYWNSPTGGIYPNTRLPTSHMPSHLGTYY
Procedure, shortened: as §1

[5] = target: ELF1 (Homo sapiens, UniProt P32519 1-619)
ELF1, sequence (P32519 whole entry): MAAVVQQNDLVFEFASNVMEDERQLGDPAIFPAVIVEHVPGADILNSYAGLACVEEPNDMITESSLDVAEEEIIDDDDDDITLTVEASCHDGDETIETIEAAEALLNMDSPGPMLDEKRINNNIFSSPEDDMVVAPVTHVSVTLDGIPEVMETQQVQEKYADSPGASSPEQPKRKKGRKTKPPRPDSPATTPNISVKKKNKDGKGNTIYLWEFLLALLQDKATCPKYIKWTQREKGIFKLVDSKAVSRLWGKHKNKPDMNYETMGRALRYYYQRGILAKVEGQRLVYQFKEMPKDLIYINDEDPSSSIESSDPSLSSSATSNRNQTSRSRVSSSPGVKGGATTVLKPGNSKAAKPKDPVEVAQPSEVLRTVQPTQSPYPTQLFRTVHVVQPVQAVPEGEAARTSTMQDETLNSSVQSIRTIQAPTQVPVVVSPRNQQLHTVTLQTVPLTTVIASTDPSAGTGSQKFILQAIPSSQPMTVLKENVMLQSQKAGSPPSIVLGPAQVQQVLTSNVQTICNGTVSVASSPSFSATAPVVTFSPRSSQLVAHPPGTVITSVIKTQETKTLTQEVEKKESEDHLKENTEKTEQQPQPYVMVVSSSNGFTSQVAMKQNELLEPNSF
Procedure, shortened: as §1

[6] = target: T5, EHF (Homo sapiens, UniProt Q9NZC4 1-300)
T5 sequence: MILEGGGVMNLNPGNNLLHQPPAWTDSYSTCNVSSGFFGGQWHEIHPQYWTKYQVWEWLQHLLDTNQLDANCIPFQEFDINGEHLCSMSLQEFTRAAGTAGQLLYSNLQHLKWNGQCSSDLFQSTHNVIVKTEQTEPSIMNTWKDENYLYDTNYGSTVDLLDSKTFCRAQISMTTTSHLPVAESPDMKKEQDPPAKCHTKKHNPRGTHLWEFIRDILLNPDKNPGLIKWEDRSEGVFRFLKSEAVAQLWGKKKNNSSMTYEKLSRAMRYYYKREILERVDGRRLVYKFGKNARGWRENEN
Procedure, shortened: as §1

[7] = target: SPI1 (Homo sapiens, UniProt P17947 1-270)
Procedure, shortened: as §1

[8] = target: SPIB (Homo sapiens, UniProt Q01892 1-262)
SPIB, sequence (Q01892 whole entry): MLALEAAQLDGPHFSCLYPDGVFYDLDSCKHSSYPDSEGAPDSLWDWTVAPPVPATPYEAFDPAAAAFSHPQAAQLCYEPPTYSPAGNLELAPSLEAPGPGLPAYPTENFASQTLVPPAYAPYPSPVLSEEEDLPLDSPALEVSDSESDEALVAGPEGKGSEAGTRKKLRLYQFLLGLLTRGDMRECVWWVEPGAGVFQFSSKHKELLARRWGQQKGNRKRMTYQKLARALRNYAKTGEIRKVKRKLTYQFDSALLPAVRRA
Procedure, shortened: as §1

[9] = target: T6, ELK3 (Homo sapiens, UniProt P41970 1-407)
T6 sequence: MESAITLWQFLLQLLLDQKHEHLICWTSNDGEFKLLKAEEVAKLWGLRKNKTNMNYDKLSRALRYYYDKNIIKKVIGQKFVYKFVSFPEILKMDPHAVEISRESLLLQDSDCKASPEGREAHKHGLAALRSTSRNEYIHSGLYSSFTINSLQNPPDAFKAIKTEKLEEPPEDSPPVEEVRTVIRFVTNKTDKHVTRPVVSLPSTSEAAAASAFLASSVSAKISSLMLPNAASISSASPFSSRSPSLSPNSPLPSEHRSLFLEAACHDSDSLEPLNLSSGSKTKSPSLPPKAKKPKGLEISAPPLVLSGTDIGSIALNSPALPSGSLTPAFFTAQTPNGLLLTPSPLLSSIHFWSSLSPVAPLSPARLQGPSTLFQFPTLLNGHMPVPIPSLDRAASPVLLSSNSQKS
Procedure, shortened: as §1

[10] = target: T7, FEV (Homo sapiens, UniProt Q99581 1-238)
T7 sequence: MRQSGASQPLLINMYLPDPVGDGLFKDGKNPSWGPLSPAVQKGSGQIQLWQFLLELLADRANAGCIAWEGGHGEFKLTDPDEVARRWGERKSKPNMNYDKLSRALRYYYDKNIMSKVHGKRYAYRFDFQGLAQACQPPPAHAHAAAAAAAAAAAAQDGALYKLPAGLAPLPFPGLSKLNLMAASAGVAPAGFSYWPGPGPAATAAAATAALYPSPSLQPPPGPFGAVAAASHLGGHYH
Procedure, shortened: as §1

[11] = target: ETV5 (Homo sapiens, UniProt P41161 1-510)
ETV5, sequence (P41161 whole entry): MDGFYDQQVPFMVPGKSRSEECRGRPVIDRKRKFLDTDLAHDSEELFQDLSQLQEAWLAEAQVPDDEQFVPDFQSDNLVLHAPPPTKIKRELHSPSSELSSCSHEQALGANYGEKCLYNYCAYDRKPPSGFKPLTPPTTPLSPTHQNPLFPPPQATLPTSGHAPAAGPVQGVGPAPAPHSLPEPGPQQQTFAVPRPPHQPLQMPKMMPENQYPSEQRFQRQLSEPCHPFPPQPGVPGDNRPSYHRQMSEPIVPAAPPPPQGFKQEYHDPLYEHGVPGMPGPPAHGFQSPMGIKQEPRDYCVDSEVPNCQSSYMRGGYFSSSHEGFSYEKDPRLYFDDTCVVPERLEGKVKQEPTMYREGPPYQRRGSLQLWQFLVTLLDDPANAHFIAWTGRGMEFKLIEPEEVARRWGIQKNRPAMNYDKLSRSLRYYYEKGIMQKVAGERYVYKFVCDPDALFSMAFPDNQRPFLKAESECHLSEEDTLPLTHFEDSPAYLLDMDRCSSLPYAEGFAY
Procedure, shortened: as §1

[12] = target: T8, SPIC (Homo sapiens, UniProt Q8N5J4 1-248)
T8 sequence: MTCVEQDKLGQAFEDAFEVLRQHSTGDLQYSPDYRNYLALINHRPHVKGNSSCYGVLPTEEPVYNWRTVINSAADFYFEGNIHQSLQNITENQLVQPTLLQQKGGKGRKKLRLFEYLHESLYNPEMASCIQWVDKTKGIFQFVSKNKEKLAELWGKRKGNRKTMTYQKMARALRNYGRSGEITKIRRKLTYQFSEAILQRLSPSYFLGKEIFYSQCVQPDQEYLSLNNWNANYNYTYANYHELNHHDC
Procedure, shortened: as §1

[13] = target: ELF4 (Homo sapiens, UniProt Q99607 1-663)
ELF4, sequence (Q99607 whole entry): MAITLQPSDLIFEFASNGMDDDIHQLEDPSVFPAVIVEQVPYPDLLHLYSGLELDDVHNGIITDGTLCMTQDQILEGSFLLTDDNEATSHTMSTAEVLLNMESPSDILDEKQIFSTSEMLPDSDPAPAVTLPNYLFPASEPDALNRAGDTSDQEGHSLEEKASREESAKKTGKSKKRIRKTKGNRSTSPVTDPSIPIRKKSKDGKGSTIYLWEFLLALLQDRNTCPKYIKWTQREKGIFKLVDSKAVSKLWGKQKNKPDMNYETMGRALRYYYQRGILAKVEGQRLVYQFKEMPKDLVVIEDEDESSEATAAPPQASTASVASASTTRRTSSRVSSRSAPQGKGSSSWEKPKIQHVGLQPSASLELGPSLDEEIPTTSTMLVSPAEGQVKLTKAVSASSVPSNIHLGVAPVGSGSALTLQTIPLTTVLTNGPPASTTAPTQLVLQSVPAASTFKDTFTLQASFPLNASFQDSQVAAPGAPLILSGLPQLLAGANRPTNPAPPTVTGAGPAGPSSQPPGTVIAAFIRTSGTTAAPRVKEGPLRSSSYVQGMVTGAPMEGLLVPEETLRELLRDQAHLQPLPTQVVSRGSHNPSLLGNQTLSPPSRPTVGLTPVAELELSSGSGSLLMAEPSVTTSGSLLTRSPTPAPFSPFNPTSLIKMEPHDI
Procedure, shortened: as §1

[14] = target: T9, ELK4 (Homo sapiens, UniProt P28324-2 1-405)
T9 sequence: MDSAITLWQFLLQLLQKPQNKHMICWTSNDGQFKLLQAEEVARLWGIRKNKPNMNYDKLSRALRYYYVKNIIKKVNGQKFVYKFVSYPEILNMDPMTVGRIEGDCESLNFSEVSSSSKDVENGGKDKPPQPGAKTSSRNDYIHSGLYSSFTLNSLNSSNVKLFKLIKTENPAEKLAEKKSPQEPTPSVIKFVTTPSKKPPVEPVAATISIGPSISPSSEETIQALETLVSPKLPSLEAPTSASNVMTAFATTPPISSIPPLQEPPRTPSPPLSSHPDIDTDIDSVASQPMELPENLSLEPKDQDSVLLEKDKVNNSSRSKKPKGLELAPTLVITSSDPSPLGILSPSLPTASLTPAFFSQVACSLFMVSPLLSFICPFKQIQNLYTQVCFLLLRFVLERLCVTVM
Procedure, shortened: as §1

[15] = target: T10, ETV2 (Homo sapiens, UniProt O00321 1-342)
T10 sequence: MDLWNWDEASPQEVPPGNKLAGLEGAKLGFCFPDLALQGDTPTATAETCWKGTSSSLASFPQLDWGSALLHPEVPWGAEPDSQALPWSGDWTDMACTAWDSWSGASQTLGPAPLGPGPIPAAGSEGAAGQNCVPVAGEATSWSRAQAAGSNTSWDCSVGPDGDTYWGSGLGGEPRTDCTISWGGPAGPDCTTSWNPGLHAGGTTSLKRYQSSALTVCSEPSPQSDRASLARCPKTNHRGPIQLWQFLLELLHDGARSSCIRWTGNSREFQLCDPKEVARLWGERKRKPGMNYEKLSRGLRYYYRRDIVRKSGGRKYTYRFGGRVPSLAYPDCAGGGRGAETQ
Procedure, shortened: as §1

[16] = target: T11, ELF3 (Homo sapiens, UniProt P78545 1-371)
T11 sequence: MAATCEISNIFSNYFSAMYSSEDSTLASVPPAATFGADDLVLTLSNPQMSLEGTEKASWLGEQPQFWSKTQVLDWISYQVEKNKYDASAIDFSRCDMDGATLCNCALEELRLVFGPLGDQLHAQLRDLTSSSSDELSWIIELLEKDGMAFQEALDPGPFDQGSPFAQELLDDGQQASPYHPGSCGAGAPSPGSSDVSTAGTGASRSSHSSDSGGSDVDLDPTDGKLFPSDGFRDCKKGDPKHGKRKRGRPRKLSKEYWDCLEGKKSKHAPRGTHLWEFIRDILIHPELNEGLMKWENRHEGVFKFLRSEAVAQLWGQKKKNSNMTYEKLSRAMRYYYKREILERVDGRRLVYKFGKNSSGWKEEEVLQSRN
Procedure, shortened: as §1

[17] = target: ETV1 (Homo sapiens, UniProt P50549 1-477)
ETV1, sequence (P50549 whole entry): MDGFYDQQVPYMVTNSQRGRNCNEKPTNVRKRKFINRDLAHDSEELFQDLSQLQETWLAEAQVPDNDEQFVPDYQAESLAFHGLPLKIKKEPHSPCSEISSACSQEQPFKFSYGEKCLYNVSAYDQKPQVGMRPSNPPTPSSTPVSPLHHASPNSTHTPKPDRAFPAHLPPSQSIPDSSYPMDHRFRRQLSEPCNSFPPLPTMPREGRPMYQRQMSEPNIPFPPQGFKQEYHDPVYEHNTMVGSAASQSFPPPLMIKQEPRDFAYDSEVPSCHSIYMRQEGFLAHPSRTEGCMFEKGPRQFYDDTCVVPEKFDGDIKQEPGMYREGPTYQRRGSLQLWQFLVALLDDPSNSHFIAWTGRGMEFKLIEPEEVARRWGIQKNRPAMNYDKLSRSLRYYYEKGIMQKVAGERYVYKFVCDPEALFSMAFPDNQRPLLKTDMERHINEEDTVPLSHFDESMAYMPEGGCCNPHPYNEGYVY
Procedure, shortened: as §1

Sequence	binding signal [1]	binding signal [2]	binding signal [3]	binding signal [4]	binding signal [5]	binding signal [6]	binding signal [7]	binding signal [8]	binding signal [9]	binding signal [10]	binding signal [11]	binding signal [12]	binding signal [13]	binding signal [14]	binding signal [15]	binding signal [16]	binding signal [17]
CACATA	1.14 fold enrichment (6-mer frequency, TF over GST control)	1.14 fold enrichment (6-mer frequency, TF over GST control)	1.11 fold enrichment (6-mer frequency, TF over GST control)	1.14 fold enrichment (6-mer frequency, TF over GST control)	1.18 fold enrichment (6-mer frequency, TF over GST control)	1.13 fold enrichment (6-mer frequency, TF over GST control)	1.11 fold enrichment (6-mer frequency, TF over GST control)	1.06 fold enrichment (6-mer frequency, TF over GST control)	1.17 fold enrichment (6-mer frequency, TF over GST control)	1.1 fold enrichment (6-mer frequency, TF over GST control)	1.1 fold enrichment (6-mer frequency, TF over GST control)	1.07 fold enrichment (6-mer frequency, TF over GST control)	1.1 fold enrichment (6-mer frequency, TF over GST control)	1.07 fold enrichment (6-mer frequency, TF over GST control)	1.18 fold enrichment (6-mer frequency, TF over GST control)	1.11 fold enrichment (6-mer frequency, TF over GST control)	1.05 fold enrichment (6-mer frequency, TF over GST control)
TGCACC	1.12 fold enrichment (6-mer frequency, TF over GST control)	1.16 fold enrichment (6-mer frequency, TF over GST control)	1.25 fold enrichment (6-mer frequency, TF over GST control)	1.09 fold enrichment (6-mer frequency, TF over GST control)	1.2 fold enrichment (6-mer frequency, TF over GST control)	1.25 fold enrichment (6-mer frequency, TF over GST control)	1.16 fold enrichment (6-mer frequency, TF over GST control)	1.15 fold enrichment (6-mer frequency, TF over GST control)	1.16 fold enrichment (6-mer frequency, TF over GST control)	1.23 fold enrichment (6-mer frequency, TF over GST control)	1.12 fold enrichment (6-mer frequency, TF over GST control)	1.14 fold enrichment (6-mer frequency, TF over GST control)	1.19 fold enrichment (6-mer frequency, TF over GST control)	1.3 fold enrichment (6-mer frequency, TF over GST control)	1.13 fold enrichment (6-mer frequency, TF over GST control)	1.21 fold enrichment (6-mer frequency, TF over GST control)	1.13 fold enrichment (6-mer frequency, TF over GST control)
CGTTAC	1.17 fold enrichment (6-mer frequency, TF over GST control)	1.09 fold enrichment (6-mer frequency, TF over GST control)	1.08 fold enrichment (6-mer frequency, TF over GST control)	1.11 fold enrichment (6-mer frequency, TF over GST control)	1.12 fold enrichment (6-mer frequency, TF over GST control)	1.14 fold enrichment (6-mer frequency, TF over GST control)	1.27 fold enrichment (6-mer frequency, TF over GST control)	1.11 fold enrichment (6-mer frequency, TF over GST control)	1.21 fold enrichment (6-mer frequency, TF over GST control)	1.13 fold enrichment (6-mer frequency, TF over GST control)	1.08 fold enrichment (6-mer frequency, TF over GST control)	1.05 fold enrichment (6-mer frequency, TF over GST control)	1.07 fold enrichment (6-mer frequency, TF over GST control)	1.02 fold enrichment (6-mer frequency, TF over GST control)	1.02 fold enrichment (6-mer frequency, TF over GST control)	1.04 fold enrichment (6-mer frequency, TF over GST control)	1.17 fold enrichment (6-mer frequency, TF over GST control)
